In one assay the target is FKTN. Put plainly: pooled miR-30 sensor sort-seq; sequence = guide strand. As to conditions: shRNA.
In the case of TTAACTGCACGCCACTGTGTGC, the sensor-assay potency score (higher = more potent) is -1.27. The same measure, in the same setting: for TGCATTGTCGATACCATCCTAG the value was -0.739. The same measure, in the same setting: the value for TTTTACATCATCTTTTCCCTGG was 0.348. Still for that read-out and setting: the value for TTCCAAGCTGTCTTCTACCTTC was -0.104; that for TTGTTTAATGTTTTCGCTGCTA was 0.0989; that for ATTTTGACAAACCAGCTCCATT was -1.46. The sequence TAAACCTAGAGTGTGGTACTTC had a sensor-assay potency score (higher = more potent) of 0.175. On to TTTTAAACAGTTATCTACCTTT, for which the sensor-assay potency score (higher = more potent) was found to be 0.405.

On to TGCATTGTGAAGTAGAGCCATG, for which the sensor-assay potency score (higher = more potent) is -1.03. Same read-out and setting: for TTTCCTGTCAATGTGTTCTTTA the value was -0.407; for TAGAGTGTGGTACTTCTTCTAC, -0.462.

For the sequence TTTGACTTGTTCAAAGTTCTTA, the sensor-assay potency score (higher = more potent) was 0.733. For the sequence TTTGCAGATATAGTGCAGGGGG, the sensor-assay potency score (higher = more potent) is -0.241. Regarding TTGCATTGTGAAGTAGAGCCAT, the sensor-assay potency score (higher = more potent) is 0.152. On to TATCAGATTTGTAATCTTGTAT, for which the sensor-assay potency score (higher = more potent) came to 0.319. Take TAGACAAGTTCCACTGCTCAGC: the sensor-assay potency score (higher = more potent) is -0.942.

Sequence TCCATCAACAGTAACTTGCTGT came in with a sensor-assay potency score (higher = more potent) of -0.268. Still for that read-out and setting: for TTGCATTGTCGATACCATCCTA the value was -0.0659; for TTTAAGTCTCAAGTGGCCGTGC, 0.148.

The target of a further assay is FLG. The assay is described as above. Particulars: shRNA.
In turn, TTCAGAACTAGATTCATGCCTT yielded a sensor-assay potency score (higher = more potent) of 0.702. Still for that read-out and setting: the value for TTTCTCTGCTTGCACTTCTGGA was -0.359. In turn, TTTTGAGTCATTCTTCCTGTAT gave a sensor-assay potency score (higher = more potent) of -0.417. In turn, TTCTAATAGACTATCAGTGGTG came in with a sensor-assay potency score (higher = more potent) of -0.268. The same measure, in the same setting: the value for TTGTCTGCTGACACTTCTGGAT was -0.488; that for TTTTTTTGAATATTGCTTGAAA was -0.0278; that for TAATCTGCACTACCATAGCTGC was -1.29.

ATTGTAACTAACACTTCCGTGC displayed a sensor-assay potency score (higher = more potent) of 0.359. The same measure, in the same setting: the value for TAGACTCATAATATGCTTGAGC was -0.577; that for TATGAGTAGGTGAATATCCTTT was -0.066. Same read-out and setting: the value for TAGAGTCTGACTGTACAGGTGA was 0.79; that for TAGAATGGCCACATAAACCTGG was 0.301; that for TTTCATAATCATATACTCCTTC was 0.805. TTGTCTGCTTGCACTTCTGGAT displayed a sensor-assay potency score (higher = more potent) of -0.517. TAATCTAGTATTTTCAGTCTTG showed a sensor-assay potency score (higher = more potent) of 0.133. Same read-out and setting: for TTTGTCTGCTGACACTTCTGGA the value was -0.531; for TTTCTTCTAATAGACTATCAGT, -0.739; for TTTGTCTGCTTGCACTTCTGGA, -0.568. Same read-out and setting: for TTTACTTGAGTTATGATGGTTT the value was 0.102; for AATTGTAACTAACACTTCCGTG, -0.414.

Regarding TCTATTGTTTCTTCTTTCCAGA, the sensor-assay potency score (higher = more potent) was -0.556.

For the origin of these results see the OligoGym collection.
Further: reference of the scale not given here.
